Assay results from PubChem BioAssay (NCATS).
Results filed as inconclusive are left out. Activity calls are given as the source filed them. Calls come from the whole dose curve; as a rule, active = well fitted inhibition curve with a large enough effect; inconclusive = small, poorly fitted or top-dose-only effect; inactive = flat fitted curve, though single readings scatter.

Tests used:
Test in all cases: qHTS profiling for inhibitors of Plasmodium falciparum proliferation (AID 504749); note: nearly all actives have a fitted effect of over 60% in size
Conditions in all cases: P. falciparum in erythrocytes, SYBR Green DNA, 72 h; series mostly up to 28.7 µM
[1] = test system: N140
How it was run: (§1)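 Fluorescence of SYBR Green-bound parasite DNA, read at 485/535 nm, served as the growth measure. Infected erythrocytes were cultured with compound 72 h; artemisinin (0.29 uM) and DMSO wells defined the normalization range.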

[2] = test system: P93_24
How it was run: as §1

[3] = test system: P94_40
How it was run: as §1

[4] = test system: PAD
How it was run: as §1

[5] = test system: PC15
How it was run: as §1

[6] = test system: PC26
How it was run: as §1

[7] = test system: PC49
How it was run: as §1

[8] = test system: SC27B
How it was run: as §1

[9] = test system: TAB109
How it was run: as §1

[10] = test system: TAB113
How it was run: as §1

Measured: Potency
Potency is the fitted concentration of half-maximal effect.

CS(=O)(=O)c1ccc(C2=C(c3ccccc3)C(=O)OC2)cc1
inactive: all assays above

C=C1c2cccc(O)c2C(O)=C2C(=O)[C@@]3(O)C(O)=C(C(N)=O)C(=O)[C@@H](N(C)C)[C@@H]3[C@@H](O)[C@H]12
not listed: [2]
inactive: all other assays above

COc1ccnc(CS(=O)c2nc3ccc(OC(F)F)cc3[nH]2)c1OC (centres undefined)
not listed: [6]
inactive: all other assays above

CN1CC(=O)N2C(Cc3c([nH]c4ccccc34)[C@H]2c2ccc3c(c2)OCO3)C1=O (some centres undefined)
not listed: [2]
inactive: all other assays above

CN1CCN2c3ncccc3Cc3ccccc3C2C1 (centres undefined)
inactive: [3] | [5] | [7] | [8] | [9] | [10]

N#CC(c1ccc(Cl)cc1)c1c(Cl)cc(-n2ncc(=O)[nH]c2=O)cc1Cl (centres undefined)
inactive: all assays above

NS(=O)(=O)c1cc(Cl)c(Cl)c(S(N)(=O)=O)c1
inactive: all assays above

CC(C)CN(C[C@@H](O)[C@H](Cc1ccccc1)NC(=O)O[C@H]1CO[C@H]2OCC[C@H]21)S(=O)(=O)c1ccc(N)cc1
not listed: [1] | [4]
inactive: all other assays above

Cc1cc2nc3c(=O)[nH]c(=O)nc-3n(CC(O)C(O)C(O)CO)c2cc1C (centres undefined)
inactive: all assays above

COc1c(C)c2c(c(O)c1CC=C(C)CCC(=O)OCCN1CCOCC1)C(=O)OC2
inactive: [5] | [7]
active: [1] 8.91 µM | [2] 7.08 µM | [3] 7.94 µM | [4] 11.2 µM | [8] 5.01 µM | [9] 7.08 µM | [10] 5.01 µM

Clc1ccc(COC(Cn2ccnc2)c2ccc(Cl)cc2Cl)c(Cl)c1 (centres undefined)
inactive: [7]
active: [1] 2.24 µM | [2] 1.41 µM | [3] 2.82 µM | [4] 3.55 µM | [6] 2.56 µM | [8] 2.82 µM | [9] 3.98 µM | [10] 3.16 µM

COc1cc2c(cc1OC)CC(=O)N(CCCN(C)C[C@H]1Cc3cc(OC)c(OC)cc31)CC2
inactive: all assays above

N#Cc1c(N(CC(=O)O)CC(=O)O)sc(C(=O)O)c1CC(=O)O
inactive: all assays above

O=C(O)c1nc(=O)[nH]c(=O)[nH]1
inactive: all assays above

O=C1C(CCC(O)c2ccc(F)cc2)C(c2ccc(O)cc2)N1c1ccc(F)cc1 (centres undefined)
inactive: all assays above
